This is an account of results in PubChem BioAssay AID1377 (University of Pittsburgh Molecular Library Screening Center, 2008).

About 830 (0.38%) of roughly 220,000 compounds were called active. The sample holds actives, similar compounds and a random draw of the others, so the mix is not that of the screen. A number with no mark means an inactive call.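 The calls were made as follows: active = activation, scaled between plate controls, above about 75% (limit read from the data); inactive = activation under that limit.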

A short description of the experiment: rescue of L929 cells from zVAD death – primary screen (AID 1377).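 Also: 0% = zVAD with DMSO and 100% = DMSO alone without zVAD.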 To be noted: L929 zVAD necroptosis rescue, ATP luminescence, 24 h, at 10 µM, stronger effect = higher value; with zVAD 60 µM unless noted.
In the case of `C[C@@H]1C[C@@H]2O[C@H]2/C=C\C=C\C(=O)Cc2c(Cl)c(O)cc(O)c2C(=O)O1`, the viability rescue is 83% (active).
In the case of `NC(=O)C[n+]1cccc(C(N)=O)c1` it was 1.24%.
The same measure for `O=C(COc1ccc(Cl)cc1)NCCC1=CCCCC1`: 0.15% [with zVAD 20 µM]; for `COc1ccccc1/C=C/CN1CCC(CO)(Cc2ccccc2)CC1`: 0.85%; for `COc1ccc(C(CCN(Cc2ccc(OC)c(OC)c2)C(=O)CCl)c2ccccc2)cc1` (stereo not given): 36.4% [with zVAD 20 µM].
In the case of `O=C(CSc1ccc([N+](=O)[O-])cn1)Nc1ccc(N2CCOCC2)c(Cl)c1` it was 80.2% (active); in that of `O=C(CC1SCCNC1=O)Nc1ccc(Cl)cc1` (stereo not given), 2.38%.
With `CC(=O)Oc1ccc(C(=O)Nc2nccs2)cc1`, the viability rescue is 101% [with zVAD 20 µM] (active).
The same measure for `CCCn1c(SCC(=O)Nc2cccc(C(=O)OCC)c2)nnc1-c1ccoc1C`: -0.07% [with zVAD 20 µM]; for `O=C(COC(=O)/C=C/c1nc2ccccc2s1)Nc1ccccc1Oc1ccccc1`: 0.66%; for `COc1cc([C@H](Cc2ccccc2)NC(C)=O)oc(=O)c1`: -0.39%.
The same measure for `O=C(O)CCn1c(O)c(C=C2N=c3ccccc3=N2)sc1=S`: -0.21%; for `Cc1ccccc1NC(=O)NC1(C(=O)N2CCCC2)CCCCC1`: 4.41%.
With `COc1cc2c(cc1O)[C@H](Cc1ccc(Oc3cc(C[C@@H]4NCCc5cc(OC)c(O)cc54)ccc3O)cc1)NCC2`, the viability rescue was 5.53%.
Take `NC(=O)C1(N2CCCCC2)CCN(C2CC(=O)N(Cc3ccc(N4CCCC4=O)cc3)C2=O)CC1` (stereo not given): the viability rescue was 0.13%.
In the case of `Cc1ccc(NC(=O)NC(=O)N(C2CCCCC2)S(=O)(=O)c2ccccc2)cc1` it was 2.56%; in that of `CCCCN1C(=O)CC(N2CCOCC2)C1=O` (stereo not given), -0.32%; in that of `COC(=O)Cn1cc(/C=C/[N+](=O)[O-])c2ccccc21`, -0.01%.
In the case of `c1ccc(Nc2nc(N3CCOCC3)c3ccccc3n2)cc1` it was -0.17%; in that of `O=C(NC(=S)Nc1ccc2oc(=O)ccc2c1)c1ccc(-c2cccc(Cl)c2Cl)o1`, 0.38%.
As to `Cc1cc(NC(=O)c2cnn3cccnc23)n(-c2ccccc2)n1`, the viability rescue is 77.7% (active).
In the case of `CCOC(=O)C(=O)C1C(=O)Nc2ccccc21` (stereo not given) it was -0.07%; in that of `CCOC(=O)/C(C#N)=C/c1ccc(N2CCCCC2)cc1`, 68.5%.
Regarding `CCOC(=O)c1cc(Sc2ccccc2N)cc(C(=O)OCC)n1`, the viability rescue was 0.51%.
For `CC(C)C(=O)Nc1ccc2c3c(cccc13)CC2`, the viability rescue was 1.59% [with zVAD 20 µM].
